Several values for one entry are separate records, joined by “and”; a condition that tells them apart may be missing. Equal values may be shown once. Results filed as inconclusive are left out. A call without a number means that no potency is given here. More than one record can exist for a structure, and the calls need not agree. Activity calls are given as the source filed them. Unless noted, calls follow the shape of the dose curve; as a rule, active = well fitted curve in the direction sought with a large enough effect in the repeat runs; inconclusive = weak or mixed curves; inactive = no such curve, though single readings can be large; an effect the other way counts as inactive or inconclusive.
Assays:
[1] = target: Aryl hydrocarbon receptor (Homo sapiens) (UniProt P35869); experiment: qHTS assay to identify small molecule that activate the aryl hydrocarbon receptor (AhR) signaling pathway (AID 743085); also: nearly all actives have a fitted effect of over 15% in size; also: potency is read from the fitted curve at half-maximal effect;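 as to activation: HG2L7.5c1 human HepG2 liver cells with stably integrated DRE-driven firefly reporter; series mostly up to about 70 µM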
How it was run: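 24 h compound exposure, 37C, HepG2-derived HG2L7.5c1 cells with DRE-responsive luciferase. Readouts: fluorescence viability, then luminescence at room temperature after 30 min.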

[2] = qHTS assay to identify small molecule that activate the aryl hydrocarbon receptor (AhR) signaling pathway - cell viability counter screen (AID 743086); also: nearly all actives have a fitted effect of over 45% in size; also: potency is read from the fitted curve at half-maximal effect
How it was run: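 HepG2-AhR-luc (HG2L7.5c1) cells, 4000/well, were preincubated 5 h at 37C, exposed to compound in qHTS format for 24 hr at 37C, then given CellTiter-Fluor for 30 min; viability was read as fluorescence in the reporter wells.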

[3] = qHTS assay to identify small molecule antagonists of the peroxisome proliferator-activated receptor gamma (PPARg) signaling pathway - cell viability counter screen (AID 743194); also: nearly all actives have a fitted effect of over 55% in size
How it was run: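 PPARg-UAS-bla HEK293H cells were plated, rested 5 h at 37 C, then treated with compounds plus rosiglitazone (50 nM final) for 17 h at 37 C; viability was then read by CellTiter-Glo luminescence after 30 min at room temperature.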

[4] = qHTS assay for small molecule agonists of the antioxidant response element (ARE) signaling pathway (AID 743202; active = well fitted activation curve with a large enough effect in the signal ratio in the repeat runs, not every such curve was filed as active; the % refers to the signal ratio; also: potency is read from the fitted curve at half-maximal effect)
How it was run: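 Compounds delivered in DMSO to ARE-bla HepG2 cells (2,000 cells/well, pre-incubated 5 h) and left 16 h at 37 C. LiveBLAzer B/G FRET substrate then added for 2 h at RT before fluorescence reading.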

[5] = qHTS assay for small molecule agonists of the antioxidant response element (ARE) signaling pathway - cell viability counter screen (AID 743203; calls by dose curve; also: nearly all actives have a fitted effect of over 55% in size; also: potency is read from the fitted curve at half-maximal effect)
How it was run: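 ARE-bla HepG2 cells were plated, rested 5 h at 37C/5% CO2, then exposed to compounds in DMSO for 16 h. Viability was read as CellTiter-Glo luminescence after 30 min at room temperature, in the same wells as the ARE screen.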

[6] = qHTS assay for small molecule activators of the heat shock response signaling pathway - cell viability counter screen (AID 743209); also: nearly all actives have a fitted effect of over 50% in size; also: potency is read from the fitted curve at half-maximal effect
How it was run: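 HSE-bla HeLa cells plated overnight, then exposed to Tox21 compounds (23 nL in DMSO) for 5 h at 37 C. After the bla reporter read, CellTiter-Glo was added in the same wells and luminescence read after 30 min at room temperature.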

[7] = qHTS assay for small molecule activators of the heat shock response signaling pathway (AID 743210; active = well fitted activation curve with a large enough effect in the signal ratio in the repeat runs, with a control signal flat, not every such curve was filed as active; the % refers to the signal ratio;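 also: HeLa cells with beta-lactamase reporter driven by heat shock elements; series mostly up to about 63 µM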)
How it was run: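 Reporter gene assay: HeLa cells stably bearing an HSE-bla construct, compound treatment 5 h at 37 C, LiveBLAzer substrate 2.5 h at RT, fluorescence intensity.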

[8] = qHTS assay to identify small molecule agonists of the peroxisome proliferator-activated receptor delta (PPARd) signaling pathway - cell viability counter screen (AID 743211); also: nearly all actives have a fitted effect of over 55% in size; also: potency is read from the fitted curve at half-maximal effect
How it was run: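 Luminescent ATP viability assay (CellTiter-Glo, 30 min RT) in UAS-bla HEK293H cells carrying the PPAR delta reporter construct, 3000 cells/well, after a 17 h compound treatment at 37 C.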

[9] = qHTS assay to identify small molecule antagonists of the peroxisome proliferator-activated receptor delta (PPARd) signaling pathway - cell viability counter screen (AID 743213); also: nearly all actives have a fitted effect of over 50% in size; also: potency is read from the fitted curve at half-maximal effect
How it was run: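 PPARd-bla HEK293H cells were treated with compounds plus agonist L165041 (300 nM final) for 17 h at 37 C. Viability was then read in the same wells by CellTiter-Glo luminescence after 30 min at room temperature.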

[10] = qHTS assay to identify small molecule agonists of the farnesoid-X-receptor (FXR) signaling pathway - cell viability counter screen (AID 743218); also: nearly all actives have a fitted effect of over 45% in size; also: potency is read from the fitted curve at half-maximal effect
How it was run: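 FXR-UAS-bla HEK 293T cells exposed to compounds for 16 h at 37C. Cytotoxicity read in the same wells by CellTiter-Glo luminescence after 30 min at room temperature, following the beta-lactamase FRET read.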

[11] = qHTS assay to identify small molecule antagonists of the farnesoid-X-receptor (FXR) signaling pathway - cell viability counter screen (AID 743221; active = well fitted cell-killing curve with a large enough effect in the repeat runs, not every such curve was filed as active; also: nearly all actives have a fitted effect of over 50% in size; also: potency is read from the fitted curve at half-maximal effect)
How it was run: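 In GeneBLAzer FXR-UAS-bla HEK 293T cells stimulated with 50 uM chenodeoxycholic acid (final), compounds acted for 16 h at 37 C. Viability was assessed afterwards by CellTiter-Glo luminescence.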

[12] = target: Vitamin D3 receptor (Homo sapiens) (UniProt P11473); experiment: qHTS assay to identify small molecule agonists of the vitamin D receptor (VDR) signaling pathway (AID 743222; calls by dose curve)
How it was run: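 VDR-bla cells plated 4 h at 37 C, then exposed to compounds for 16 h at 37 C. Beta-lactamase reporter activity measured by fluorescence after 2 h room-temperature loading with LiveBLAzer B/G FRET substrate.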

[13] = target: Vitamin D3 receptor (Homo sapiens) (UniProt P11473); experiment: qHTS assay to identify small molecule antagonists of the vitamin D receptor (VDR) signaling pathway (AID 743223; active = well fitted inhibition curve with a large enough effect in the signal ratio in the repeat runs, not every such curve was filed as active; the % refers to the signal ratio)
How it was run: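 Agonist 1alpha,25-dihydroxyvitamin D3 (3 nM in well) was added with each compound to VDR-bla cells preincubated 4 h. Cells stood 16 h at 37C, then FRET substrate 2 h at room temperature; fluorescence intensity recorded.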

[14] = qHTS assay to identify small molecule agonists of the vitamin D receptor (VDR) signaling pathway - cell viability counter screen (AID 743224); also: nearly all actives have a fitted effect of over 50% in size; also: potency is read from the fitted curve at half-maximal effect
How it was run: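 VDR-bla cells, 4 h after plating, exposed to compounds for 16 h at 37C; viability then read in the same wells as CellTiter-Glo luminescence after 30 min at room temperature, following the bla FRET read.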

[15] = target: Peroxisome proliferator-activated receptor delta (Homo sapiens) (UniProt Q03181); experiment: qHTS assay to identify small molecule agonists of the peroxisome proliferator-activated receptor delta (PPARd) signaling pathway (AID 743212; calls by dose curve)
How it was run: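 A PPARd-bla HEK293H line with beta-lactamase under an Upstream Activator Sequence is treated with compounds at 37 C. Substrate loading for 2 h at room temperature precedes the fluorescence measurement.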

[16] = target: Peroxisome proliferator-activated receptor delta (Homo sapiens) (UniProt Q03181); experiment: qHTS assay to identify small molecule antagonists of the peroxisome proliferator-activated receptor delta (PPARd) signaling pathway (AID 743215; active = well fitted inhibition curve with a large enough effect in the signal ratio in the repeat runs, not every such curve was filed as active; the % refers to the signal ratio;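 also: cells stimulated with agonist L165041 at 300 nM final during compound exposure; series mostly up to about 62 µM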)
How it was run: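 PPARd-bla HEK293H cells (UAS-bla reporter) preincubated 5 h, then given compound plus 300 nM final L165041 agonist for 17 h at 37 C. Beta-lactamase activity read by LiveBLAzer B/G FRET substrate fluorescence after 2 h at room temperature.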

[17] = target: Bile acid receptor (Homo sapiens) (UniProt Q96RI1); experiment: qHTS assay to identify small molecule antagonists of the farnesoid-X-receptor (FXR) signaling pathway (AID 743217; active = well fitted inhibition curve with a large enough effect in the signal ratio in the repeat runs, not every such curve was filed as active; the % refers to the signal ratio)
How it was run: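 FXR-UAS-bla HEK 293T cells (beta-lactamase reporter) given compound plus chenodeoxycholic acid (50 uM final), 16 h at 37C. LiveBLAzer B/G FRET substrate added for 2 h at room temperature; fluorescence read.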

[18] = target: Bile acid receptor (Homo sapiens) (UniProt Q96RI1); experiment: qHTS assay to identify small molecule agonists of the farnesoid-X-receptor (FXR) signaling pathway (AID 743220; active = well fitted activation curve with a large enough effect in the signal ratio in the repeat runs, not every such curve was filed as active; the % refers to the signal ratio)
How it was run: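 Beta-lactamase reporter under UAS control in GeneBLAzer FXR HEK 293T cells (5000/well) measured with LiveBLAzer FRET substrate after 2 h at room temperature. Compound exposure lasted 16 h at 37C.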

Sequence of Vitamin D3 receptor (Homo sapiens) (P11473 whole entry, looked up): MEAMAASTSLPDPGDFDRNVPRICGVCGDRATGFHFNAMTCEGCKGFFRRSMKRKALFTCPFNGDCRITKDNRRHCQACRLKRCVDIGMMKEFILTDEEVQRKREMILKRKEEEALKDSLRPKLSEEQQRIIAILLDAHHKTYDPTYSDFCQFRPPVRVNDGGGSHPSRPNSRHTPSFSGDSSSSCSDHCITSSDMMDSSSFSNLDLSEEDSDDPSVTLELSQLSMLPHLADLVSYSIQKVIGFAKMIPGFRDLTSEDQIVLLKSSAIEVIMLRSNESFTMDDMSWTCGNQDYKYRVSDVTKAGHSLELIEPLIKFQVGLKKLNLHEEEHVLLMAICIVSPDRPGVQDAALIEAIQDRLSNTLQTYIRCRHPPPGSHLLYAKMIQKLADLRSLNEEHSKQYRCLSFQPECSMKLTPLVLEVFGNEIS
Sequence of Aryl hydrocarbon receptor (Homo sapiens) (P35869 whole entry, looked up): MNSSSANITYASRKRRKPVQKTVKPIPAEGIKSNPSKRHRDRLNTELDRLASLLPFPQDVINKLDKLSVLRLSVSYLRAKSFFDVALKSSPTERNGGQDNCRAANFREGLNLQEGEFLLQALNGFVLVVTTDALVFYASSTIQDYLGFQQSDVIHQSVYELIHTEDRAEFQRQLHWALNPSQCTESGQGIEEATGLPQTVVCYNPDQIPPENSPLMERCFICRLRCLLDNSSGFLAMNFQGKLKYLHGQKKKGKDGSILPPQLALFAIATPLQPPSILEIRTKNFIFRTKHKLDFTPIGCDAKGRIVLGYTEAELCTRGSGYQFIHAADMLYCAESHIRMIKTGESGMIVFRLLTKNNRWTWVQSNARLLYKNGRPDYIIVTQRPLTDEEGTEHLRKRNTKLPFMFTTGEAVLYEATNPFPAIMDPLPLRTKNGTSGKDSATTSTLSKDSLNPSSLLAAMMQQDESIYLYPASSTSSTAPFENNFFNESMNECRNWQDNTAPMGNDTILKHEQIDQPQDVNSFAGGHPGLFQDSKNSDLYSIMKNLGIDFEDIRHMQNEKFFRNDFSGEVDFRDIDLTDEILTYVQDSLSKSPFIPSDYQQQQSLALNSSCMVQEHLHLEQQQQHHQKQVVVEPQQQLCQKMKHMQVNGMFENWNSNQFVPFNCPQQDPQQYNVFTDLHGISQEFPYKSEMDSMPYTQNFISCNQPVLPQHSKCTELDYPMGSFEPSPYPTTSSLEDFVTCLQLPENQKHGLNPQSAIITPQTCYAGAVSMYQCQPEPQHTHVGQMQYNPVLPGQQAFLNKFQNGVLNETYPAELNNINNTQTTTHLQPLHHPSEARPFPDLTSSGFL
Sequence of Peroxisome proliferator-activated receptor delta (Homo sapiens) (Q03181 whole entry, looked up): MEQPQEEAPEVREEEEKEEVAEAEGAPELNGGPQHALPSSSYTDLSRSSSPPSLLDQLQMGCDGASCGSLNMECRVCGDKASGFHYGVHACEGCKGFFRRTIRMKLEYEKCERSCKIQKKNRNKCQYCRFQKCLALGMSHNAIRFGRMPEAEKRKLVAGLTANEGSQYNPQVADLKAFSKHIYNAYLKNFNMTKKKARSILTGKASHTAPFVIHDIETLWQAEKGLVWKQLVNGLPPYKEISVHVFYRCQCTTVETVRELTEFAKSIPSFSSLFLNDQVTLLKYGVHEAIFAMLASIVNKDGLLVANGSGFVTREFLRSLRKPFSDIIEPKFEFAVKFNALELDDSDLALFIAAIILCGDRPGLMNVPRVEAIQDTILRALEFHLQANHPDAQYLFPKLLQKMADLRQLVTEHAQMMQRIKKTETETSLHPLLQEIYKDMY
Sequence of Bile acid receptor (Homo sapiens) (Q96RI1 whole entry, looked up): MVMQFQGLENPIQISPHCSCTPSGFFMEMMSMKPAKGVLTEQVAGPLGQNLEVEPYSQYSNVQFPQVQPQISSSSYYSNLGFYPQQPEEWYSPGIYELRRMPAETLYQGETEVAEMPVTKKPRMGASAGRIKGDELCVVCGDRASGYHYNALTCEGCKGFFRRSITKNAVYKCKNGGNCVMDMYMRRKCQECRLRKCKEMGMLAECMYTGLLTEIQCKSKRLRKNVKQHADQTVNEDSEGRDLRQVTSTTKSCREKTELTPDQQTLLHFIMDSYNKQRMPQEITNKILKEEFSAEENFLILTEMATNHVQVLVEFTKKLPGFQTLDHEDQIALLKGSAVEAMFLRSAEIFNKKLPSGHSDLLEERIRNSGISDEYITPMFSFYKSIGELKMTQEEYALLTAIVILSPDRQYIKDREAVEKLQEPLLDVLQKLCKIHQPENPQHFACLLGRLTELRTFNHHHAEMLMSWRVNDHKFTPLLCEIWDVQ

For `C/C=C/C=C/C(=O)O`, the Potency [1] was “inactive”, the Potency [2] was “inactive” and the Potency [3] was “inactive”. The activation [4] was 7.69% [at 8.36 µM] (inactive), the Potency [5] was “inactive” and the Potency [6] was “inactive”. The outcome [7] was “inactive”, the Potency [8] was “inactive” and the Potency [9] was “inactive”. For the same compound, the Potency [10] was “inactive”, the Potency [11] was “inactive” and the Potency [12] was “inactive”. The Potency [13] was “inactive” and the Potency [14] was “inactive”.
In the case of `OC[C@H]1O[C@H](O[C@]2(CCl)O[C@H](CCl)[C@@H](O)[C@@H]2O)[C@H](O)[C@@H](O)[C@H]1Cl`, the Potency [1] was “inactive”, the Potency [2] was “inactive” and the Potency [3] was “inactive”. The Potency [4] was “inactive”, the Potency [5] was “inactive” and the Potency [6] was “inactive”. The outcome [7] was “inactive”, the Potency [8] was “inactive” and the Potency [15] was “inactive”. For the same compound, the Potency [9] was “inactive”, the Potency [16] was “inactive” and the Potency [10] was “inactive”. For the same compound, the Potency [11] was “inactive”, the Potency [12] was “inactive” and the Potency [13] was “inactive”. For the same compound, the Potency [14] was “inactive”.
In the case of `O=C(Nc1ncc([N+](=O)[O-])s1)c1cccs1`, the Potency [1] was 2.98 µM (active), the Potency [2] was “inactive” and the outcome [7] was “inactive”. For the same compound, the Potency [15] was “inactive”, the Potency [16] was “inactive” and the Potency [17] was “inactive”. For the same compound, the outcome [18] was “inactive”, the Potency [12] was “inactive” and the Potency [13] was “inactive”.
In the case of `CN[C@H]1CC[C@@H](c2ccc(Cl)c(Cl)c2)c2ccccc21`, the Potency [1] was “inactive”, the Potency [2] was “inactive” and the Potency [5] was 18.8 µM (active). For the same compound, the Potency [8] was 21.1 µM (active), the Potency [9] was 23.7 µM (active) and the Potency [10] was 23.7 µM (active). The Potency [11] was 26.6 µM (active) and the Potency [14] was 13.3 µM (active).
For `CC(C)c1c(C(=O)Nc2ccccc2)c(-c2ccccc2)c(-c2ccc(F)cc2)n1CC[C@@H](O)C[C@@H](O)CC(=O)O`, the Potency [2] was “inactive”, the Potency [3] was “inactive” and the Potency [4] was 13.2 µM (active). The Potency [5] was “inactive”, the Potency [6] was “inactive” and the outcome [7] was “inactive”. For the same compound, the Potency [8] was “inactive”, the Potency [9] was “inactive” and the Potency [10] was “inactive”. The Potency [11] was “inactive”, the Potency [12] was “inactive” and the Potency [13] was “inactive”. For the same compound, the Potency [14] was “inactive”.
For `CC/C(=C(\c1ccccc1)c1ccc(OCCN(C)C)cc1)c1ccccc1`, the Potency [1] was “inactive”, the Potency [2] was “inactive and 61.6 µM (active)” and the Potency [5] was 19.5 µM (active) and 27.3 µM (active) and 26.6 µM (active). The Potency [6] was “inactive and 35 µM (active) and 43.6 µM (active)”, the outcome [7] was “inactive” and the Potency [9] was 54.9 µM (active) and 17.5 µM (active). For the same compound, the Potency [11] was “inactive and 49.4 µM (active) and 54.9 µM (active)”.

Reference: PubChem BioAssay (Tox21)
